Hits are enriched below; roughly 8% of the tested compounds scored in any of these assays.
LASV entry inh: Lassa virus entry inhibition; Lassa virus pseudotype entry inhibition, cell reporter; Potency, µM (titrated, usually from 37.9 µM), for the others: at the top dose activity change, negative = inhibition, most hits filed as inhibitors; hit rate 1.2% among 300,000; AID 540256; calls by dose curve; tested in HEK293 cells; note: potency is the fitted concentration of half-maximal effect; % is set by controls: 0 for no effect and ±100 for the full control effect; nearly all actives have a fitted effect of over 50% in size
HCMV antiviral: blocks human cytomegalovirus replication; HFF cells, HCMV-luciferase reporter, 72 h; stronger effect = lower value; hit rate 4.5% among 410,000; activity change, negative = inhibition, % at 57.5 µM; AID 1259415; in the data active = activity change below about -60%; inconclusive = no clear call, values can overlap the other calls; inactive = above about -39%; note: % is set by controls: 0 for no effect and ±100 for the full control effect
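Screen run at 2 compound doses on HFFs infected with reporter HCMV, MOI 1 PFU/cell. Luciferase activity from cell lysates at 72 h post infection gave inhibition relative to buffer-only and Salinomycin wells.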
SARS PLP yeast: inhibitors of SARS-CoV papain-like protease in yeast. S. cerevisiae expressing SARS-CoV PLpro, growth rescue. hit rate 0.19% among 330,000. AID 485353. Potency, µM (series often up to 32.9 µM), for the others: at the highest dose activity, positive = growth rescue, most hits filed as activators; calls by dose curve; note: potency is the fitted concentration of half-maximal effect; 0% is about no effect; nearly all actives have a fitted effect of over 55% in size
HCV inh: blocks hepatitis C virus; AID 651820; Potency, µM (top dose mostly 41.8 µM), for the others: at the top dose activity change, negative = inhibition, hits mostly inhibitors; Huh7.5.1 HCVcc-Cre infection, luciferase reporter, 44 h; hit rate 3.4% among 340,000; active = well fitted inhibition curve with a large enough effect; inconclusive = small, poorly fitted or top-dose-only effect, or another doubt; inactive = no such curve, though single readings can be large or run the other way; note: potency is the fitted concentration of half-maximal effect; % is set by controls: 0 for no effect and ±100 for the full control effect
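Luciferase read-out (15 sec integration) after a 15 min room-temperature substrate step quantifies HCVcc-Cre infection. Cells, 1,000 per well, had compound added 4 h post-plating, then virus at ~0.5 moi, and were cultured 44 h.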
FMDV antiviral: blocks foot and mouth disease virus | FMDV antiviral cell-based qHTS | Potency, µM (titrated, usually from 57.9 µM), inactives show top-dose activity change, negative = inhibition, most hits filed as inhibitors | hit rate 1.2% among 410,000 | AID 1159524; calls by dose curve; tested in HEK293T cells; note: read-out not given here; potency is the fitted concentration of half-maximal effect; % is set by controls: 0 for no effect and ±100 for the full control effect; nearly all actives have a fitted effect of over 45% in size
MARV entry inh: inhibitors of Marburg virus binding or cell entry. Marburg virus pseudotyped entry inhibition, cell reporter. Potency, µM (doses to about 37.8 µM), without a hit: at the highest dose activity change, negative = inhibition, most hits filed as inhibitors. hit rate 1.8% among 300,000. AID 540276; calls by dose curve; tested in HEK293 cells; note: potency is the fitted concentration of half-maximal effect; % is set by controls: 0 for no effect and ±100 for the full control effect
* marks the source's active call; other numbers are inactive results; [ ] = remark or other dose.

What do the screens show for `CCn1nc(C)cc1C(=O)NC1CCCc2c1cnn2-c1ccc(C)c(C)c1` (centres undefined)?
LASV entry inh: inconclusive; HCMV antiviral: -85.9*; SARS PLP yeast: -8.8%; HCV inh: inconclusive; FMDV antiviral: 10µM*; MARV entry inh: inconclusive

What do the screens show for `COC(=O)c1cccc(NC(=O)/C=C/c2ccc3c(c2)OCO3)c1`?
LASV entry inh: 11.2µM*; HCMV antiviral: -2.8; SARS PLP yeast: -49.0%; HCV inh: inconclusive; FMDV antiviral: -2.8%; MARV entry inh: inconclusive

What do the screens show for `Cc1ncoc1C(=O)NCc1nc(-c2cccc(NC(=O)c3ccccn3)c2)oc1C`?
FMDV antiviral: 0.8%

How did CCCCN(C)S(=O)(=O)c1ccc(C(=O)N=c2sc3cc(NC(C)=O)ccc3n2C)cc1 do in these assays?
LASV entry inh: -2.4%; HCMV antiviral: -18.9; SARS PLP yeast: 7.2%; HCV inh: 22.7%; FMDV antiviral: -18.7%; MARV entry inh: 8.6%

Results for Cc1cc(C(=O)N/N=C/c2ccncc2)c2ccccc2n1 ?
LASV entry inh: -10.0%; HCMV antiviral: -13.3; SARS PLP yeast: 1.0%; HCV inh: -14.9%; FMDV antiviral: -9.1%; MARV entry inh: -23.2%[46.1 µM]

What do the screens show for `CN1CCC(=C2c3ccccc3C(O)c3ccccc32)CC1` (centres undefined)?
HCMV antiviral: -12.6; SARS PLP yeast: 1.2%; HCV inh: -6.1%; FMDV antiviral: 6.6%

How did O=C(Nc1cccc2ccccc12)c1ccc(OC(=S)N2CCOCC2)cc1 do in these assays?
LASV entry inh: 1.46µM*; HCMV antiviral: -35.9; SARS PLP yeast: 4.2%; HCV inh: inconclusive; MARV entry inh: 2.59µM*

How did O=C(Nc1ccc(N2CCCCC2)cc1)c1ccccc1 do in these assays?
LASV entry inh: 7.3µM*; HCMV antiviral: 40.0; SARS PLP yeast: -14.7%; HCV inh: inconclusive; MARV entry inh: inconclusive

How did O=C(Nc1ccccc1)N1CCCC2(CCNCC2)C1 do in these assays?
FMDV antiviral: 19.6%

What do the screens show for `COC(=O)c1c(Oc2ccc(C(C)=O)cc2)nnc(-c2ccccc2)c1-c1ccccc1`?
LASV entry inh: inconclusive; HCMV antiviral: -13.9; FMDV antiviral: inconclusive; MARV entry inh: 6.31µM*

What do the screens show for `CCN(CC)CCNC(=O)C(Cl)=C1C(Cl)=C(Cl)C(Cl)=C1Cl`?
LASV entry inh: inconclusive; HCMV antiviral: -76.3*; HCV inh: inconclusive; FMDV antiviral: 22.4µM*; MARV entry inh: inconclusive

Results for O=C(c1ccc2c(c1)OCO2)N(Cc1cccs1)C1(C(=O)NC2CCCCC2)CCCCC1 ?
LASV entry inh: inconclusive; HCMV antiviral: inconclusive; SARS PLP yeast: -84.1%; HCV inh: inconclusive; FMDV antiviral: inconclusive; MARV entry inh: 8.91µM*

How did COc1ccc2cc(C(=O)C3CCCN(C(=O)c4cc5nc(C)cc(C)n5n4)C3)ccc2c1 (centres undefined) do in these assays?
LASV entry inh: 0.5%[46.1 µM]; HCMV antiviral: -14.4; SARS PLP yeast: 2.8%; HCV inh: 1.9%; FMDV antiviral: -4.6%; MARV entry inh: -23.5%[46.1 µM]

How did Cc1cccc(N/C=C/C(=O)c2ccc(Cl)cc2)c1 do in these assays?
HCMV antiviral: 52.0; SARS PLP yeast: 0.6%; HCV inh: 1.2%; FMDV antiviral: 44.3%

What do the screens show for `O=S(=O)(c1ccc2ccccc2c1)n1nc(-c2ccco2)nc1NCc1ccc(F)cc1`?
LASV entry inh: 0.9%[46.1 µM]; HCMV antiviral: 52.0; FMDV antiviral: 52.5%; MARV entry inh: -9.8%[46.1 µM]

What do the screens show for `O=C(NC(NC(=S)Nc1ccccc1C(=O)O)C(Cl)(Cl)Cl)c1cccc([N+](=O)[O-])c1` (centres undefined)?
LASV entry inh: -1.3%; HCMV antiviral: 23.7; SARS PLP yeast: 2.9%; HCV inh: -10.0%; FMDV antiviral: -4.2%; MARV entry inh: 24.1%

How did CCC(C)c1ccc(C2C3=C(Nc4nc(N)[nH]c(=O)c42)c2ccccc2C3=O)cc1 (centres undefined) do in these assays?
HCMV antiviral: -65.0*; SARS PLP yeast: -0.2%; HCV inh: 7.94µM*; FMDV antiviral: 10.6%

Results for Cc1ccccc1NC(=O)C1CCN(C(=O)c2cnn(-c3ccccc3)c2-n2cccc2)CC1 ?
LASV entry inh: -2.6%[46.1 µM]; HCMV antiviral: -14.1; FMDV antiviral: -11.6%; MARV entry inh: inconclusive

Source: PubChem (National Center for Advancing Translational Sciences (NCATS))
